Rows were chosen to be rich in hits. Some 4.1% of all compounds tested hit in one or more screens of this group.
tim23-1 inh = inhibits growth of tim23-1 mutant yeast | S. cerevisiae tim23-1 growth, BacTiter-Glo luminescence, 24 h | inhibition, % at 20 µM | 1.3% of 330,000 active;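 active means growth inhibition of the mutant yeast at or above 50%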;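 further: temperature-sensitive mutant grown at 25 °C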
tim10-1 inh = tim10-1 yeast growth inhibition. S. cerevisiae tim10-1 ts strain growth, BacTiter-Glo, 24 h. inhibition, % at 20 µM. 2.2% of 330,000 active;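 active means inhibition of at least 40%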;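 further: mutant grown at 25 °C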
NALP3 yeast inh = inhibitors of NALP3 inflammasome in yeast | Yeast reconstituted NLRP3/ASC/caspase-1, beta-gal luminescence, 24 h | 0.39% of 330,000 active | inhibition, % at 10 µM;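 active means inhibition of 50% or more; inactive means inhibition below 50%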
TIM10 inh = TIM10 yeast growth inhibition. inhibition, % at 10 µM. 1.4% of 330,000 active. AID 463195. S. cerevisiae TIM10 strain growth, BacTiter-Glo luminescence, 24 h;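 active means inhibition of 40% or more at the single tested concentration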;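 further: wild-type TIM10 isogenic control strain grown at permissive 25 °C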
NALP1 yeast inh = NALP1 inhibition; S. cerevisiae NALP1/ASC/caspase-1 growth, X-gal OD620, 72 h; inhibition, % at 10 µM; AID 2071; 0.61% of 280,000 active; in the data active means inhibition mostly above about 24%, no sharp cut-off; inactive means mostly below about 32%
tim10-1 conf = tim10-1 yeast growth inhibition, confirmed | 56% of 7,400 active | inhibition, % at 20 µM | shares compounds with tim10-1 inh | S. cerevisiae tim10-1 ts strain growth, BacTiter-Glo, 24 h | AID 463213;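 active means inhibition of yeast growth at or above a set limit in either of two repeat tests at 20 µM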;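 further: tim10-1 mutant grown at permissive 25 °C to find synthetic lethal compounds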
Of the large screens only hits and unclear results are named; the others gave an inactive call (follow-up assays come after a bar, where shown); ! = not active in a repeat.

Cn1c2ccccc2c(=O)c2cc(C#CC3(O)CCCCC3)ccc21	tim10-1 inh 44 | tim10-1 conf 39
Cc1ccc2[nH]c(C(=O)N3CCCC(Nc4ccc(F)cc4)C3)cc2c1 (stereo unspecified)	tim10-1 inh 51.4 | tim10-1 conf inactive
c1ccc(Sc2nc(N3CCCCC3)nc(N3CCCCC3)n2)nc1	tim10-1 inh 41.2 (no result: NALP1 yeast inh) | tim10-1 conf inactive
CCOC(=O)/C(C#N)=C\c1cc(OC)c(OC)cc1[N+](=O)[O-]	none
CCN1C(=O)C(CC(=O)Nc2ccc(OC)cc2)N(CCCN2CCN(c3ccc(OC)cc3)CC2)C1=S (stereo unspecified)	none
CC(=O)N(C)c1ccc(NC(=S)Nc2cccc3ccccc23)cc1	none
Fc1ccccc1CNCCC(Cc1ccccc1)c1ccc2c(c1)OCO2 (stereo unspecified)	tim10-1 inh 46.9 | tim10-1 conf inactive
CC(=O)Nc1ccc(C2=NN(c3ccccc3)C(c3ccccc3)C2)cc1 (stereo unspecified)	none
COc1cc2c(cc1OC)CN(C(=O)c1ccc(Cl)c(S(=O)(=O)N3CCCC3)c1)CC2	none (no result: NALP1 yeast inh)
OCC1(Cc2ccccc2)CCCN(Cc2ccn[nH]2)C1 (stereo unspecified)	none
CCOC(=O)C1=NN(c2ccccc2)C(=O)/C1=C\c1ccc(N(C)C)cc1	tim10-1 inh 40 | tim10-1 conf inactive
Nc1ccc(C(=O)NC23CC4CC(CC(C4)C2)C3)cc1	none
CC(C(=O)NCC1CCCCC1)N1CCN(S(=O)(=O)/C=C/c2ccccc2)CC1 (stereo unspecified)	tim10-1 inh 41.2 | tim10-1 conf inactive
O=C(NC1CCCCC1)c1ccc(-c2cccc([N+](=O)[O-])c2)o1	tim10-1 inh 41 | tim10-1 conf inactive
CC(C)(C)C1CCc2onc(C(=O)Nc3ccc(F)cc3F)c2C1 (stereo unspecified)	tim10-1 inh 41.3 | tim10-1 conf inactive
O=C(c1cc2cc(Cl)ccc2[nH]1)N1CCN(C(=O)c2ccco2)CC1	none
O=C(c1cc2c(s1)-c1ccccc1OC2)N1CCc2ccccc2C1	none
Cc1cc(C)n(-c2nnc(NC34CC5CC(CC(C5)C3)C4)nn2)n1	tim10-1 inh 56.6 | tim10-1 conf 42.2
Cc1cc(NC(=O)C2CCCCC2C(=O)O)ccc1NC(=O)c1ccccc1 (stereo unspecified)	none
Cc1nn(Cc2ccc(Cl)cc2Cl)c(C)c1NC(=O)c1nn(C)cc1Cl	tim10-1 inh 43.9 | tim10-1 conf 37.7
CCc1ccc(NC(=O)C(C)n2nc(C)c([N+](=O)[O-])c2C)cc1 (stereo unspecified)	none
O=C(CCc1nc2ccccc2[nH]c1=O)OCC(=O)c1ccc(Cl)cc1	none
CSCC[C@H](NC(=O)C1CCN(S(=O)(=O)c2ccc(C)cc2)CC1)C(=O)NC1CCS(=O)(=O)C1 (stereo partly specified)	none
Cc1ccc(N2CCN(CC(O)COc3ccc([N+](=O)[O-])cc3)CC2)cc1 (stereo unspecified)	none
COc1cccc(CN2C(=O)C(C)Oc3ccccc32)c1 (stereo unspecified)	none
COc1cccc(C(=O)O/N=C(\N)c2ccccn2)c1	tim10-1 inh 40.2 | tim10-1 conf 45.6
COc1cc(/C=C2\SC(=S)NC2=O)ccc1OS(=O)(=O)c1ccccc1	tim10-1 inh 43.3 | tim10-1 conf 32.8
COc1ccc(C(OC(=O)c2ccco2)C(=O)NC2CCCCC2)cc1OC (stereo unspecified)	tim10-1 inh 45.1 | tim10-1 conf inactive
S=C(NCC1CCCO1)N1CCN(c2nc(-c3ccccc3)cs2)CC1 (stereo unspecified)	tim10-1 inh 52.6 | tim10-1 conf inactive
O=C(Nc1ccccc1)C1CC2CCC1C2 (stereo unspecified)	none
O=C(CC(C(=O)N1CCc2ccccc21)n1ccnc1)N1CCc2ccccc2C1 (stereo unspecified)	tim10-1 inh 40 | tim10-1 conf 35
O=C(C1=C(c2ccccc2)C(=O)c2ccccc2C1=O)c1ccccc1	none (no result: tim23-1 inh, tim10-1 inh, NALP3 yeast inh, TIM10 inh)
COc1ccc2c(ccc[n+]2CC(=O)c2ccccc2)c1	none
CCN1CCN(C(=O)/C=C/c2c(F)cccc2Cl)CC1	none
COc1ccccc1N1CCN(S(=O)(=O)c2ccc3nc(-c4ccccc4)[nH]c3c2)CC1	tim10-1 inh 42 | tim10-1 conf inactive
COc1ccc(/C=C/C(=O)c2c(C)nc3ccccn23)cc1	none
COc1ccc(-c2nnc(SCc3c(C)noc3C)o2)cc1	none
C(=N\Nc1nc2ccccc2[nH]1)/c1ccccc1	none
CCN(Cc1ccc(OC)c(F)c1)C(=O)/C=C/c1ccc(S(=O)(=O)N2CCOCC2)cc1	none (no result: NALP1 yeast inh)
Cc1cccc(Nc2ncccc2C(=O)NCc2cccs2)c1C	tim10-1 inh 52 | tim10-1 conf 34
COC(=O)c1cc(S(=O)(=O)N2CCN(c3cccc(C)c3C)CC2)c[nH]1	tim10-1 inh 50.9 | tim10-1 conf 29.6
CN(C)CC/C=C1/c2ccccc2Sc2ccc(Cl)cc21	tim10-1 inh 41! | tim10-1 conf inactive
CC1(C)CC(=O)c2c(nn(-c3ccccc3)c2-c2ccncc2)C1	tim10-1 inh 45.6 | tim10-1 conf 35.7
COc1ccc(C(=O)NCC(=O)OCC(=O)NC23CC4CC(CC(C4)C2)C3)cc1	none (no result: NALP1 yeast inh)
O=C(N=C1SCC(=O)N1c1ccccc1Cl)c1ccccc1	tim10-1 inh 42 | tim10-1 conf inactive
CC(/C=N/n1c(-c2cc(C)[nH]n2)n[nH]c1=S)=C\c1ccccc1	none
CSc1nc(=O)n2cc(C)ccc2n1	none
Cc1nc2c3cc(F)ccc3n(CCN3CCCCC3)c2s1	none
COc1cc2ncnc(N[C@H](C)c3ccccc3)c2cc1OC	none
O=C(NC(=S)NC1C2CC3CC(C2)CC1C3)C12CC3CC(CC(C3)C1)C2 (stereo unspecified)	tim10-1 inh 45.9 | tim10-1 conf inactive
CCc1nc(Nc2cc(OC)ccc2OC)c2oc3ccccc3c2n1	none
NNc1nc2sc3c(c2c(=O)n1Cc1ccccc1)CCC3	tim10-1 inh 53.9 (no result: NALP1 yeast inh) | tim10-1 conf inactive
O=C(O)c1ccc(N/N=C/c2c[nH]c3ccccc23)cc1	none
CC1(C)CC2CC(C)(CN2S(=O)(=O)c2cccc(C(=O)OCC(N)=O)c2)C1 (stereo unspecified)	none (no result: NALP1 yeast inh)
COc1cc(S(=O)(=O)N2CCN(c3ccccc3F)CC2)ccc1Cl	tim10-1 inh 43 | tim10-1 conf inactive
Cc1ccc(/C=N\Nc2cn[nH]c(=O)c2Cl)cc1	none
Cc1c(NC(=O)/C(C#N)=C/c2ccc(-c3ccc(Cl)cc3)o2)c(=O)n(-c2ccccc2)n1C	tim10-1 inh 42 | tim10-1 conf 30
CCOc1ccc(S(=O)(=O)N(CCO)CCO)cc1-c1nc2c(C(C)(C)C)nn(C)c2c(=O)[nH]1	none
Cc1ccc(-c2cc(C(=O)NN=C3CCCC3)c3ccccc3n2)cc1	tim10-1 inh 44 | tim10-1 conf inactive
